Measurements taken from PubChem BioAssay AID743279 (National Center for Advancing Translational Sciences (NCATS), 2014).
In all, about 360,000 compounds went through this assay and about 17,000 (4.7%) were called active. Inconclusive results (about 5%) are left out. Rule as the data show it: active = activity change below about -50%; inconclusive = mostly about -30% to -49%; inactive = weaker than that. The sample as a whole holds a higher share of actives than the screen did.

Assay: qHTS for Inhibitors of Inflammasome Signaling: IL-1-beta AlphaLISA Primary Screen
Details: THP-1 LPS/ATP IL-1B secretion, 16 h; at 57.5 µM, hits give low values
Procedure, shortened: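 THP-1 cells pretreated 1 hr with compounds (up to 57.5 uM final), then stimulated with LPS (250 ng/mL final) plus ATP (1.25 mM final); secreted IL-1B measured by AlphaLISA after 16 hr, decreased signal indicating inhibition.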
% is scaled to controls: 0 for no effect and ±100 for the full control effect.

Activity change, inactive:
OCCC1CN(Cc2cccc(OC3CCCC3)c2)CCN1Cc1ccsc1 (centres undefined) -20.7%
C[C@H]1Cn2cnc(C(=O)N[C@H](C)c3ccccc3)c2C(=O)N1 56.9%
CC(=O)Nc1ccccc1OC(=O)N1CCOCC1 4.54%
OC[C@H]1O[C@@H](c2nc(-c3nc(-c4ccc(F)cc4)no3)cs2)[C@H](O)[C@@H](O)[C@H]1O 2.39%
CC(=O)n1cc([C@H]2C=C(C(=O)N3CCOCC3)O[C@@H](OCc3ccc(CO)cc3)C2)c2ccccc21 -1.15%
Cc1ccc(-c2cnc(C(O)c3cc(Cl)cc(Cl)c3)[nH]2)cc1 (centres undefined) 6.64%
Nc1c(Cl)cc(-c2csc(N3CCCC3c3nc4cc(Cl)c(Cl)cc4n3CCOCCO)n2)cc1Cl (centres undefined) -4.36%
COCc1c(N)c(C)nc(Cl)c1C#N 0%
O=C(NCc1ccccc1)C(c1ccc(F)cc1)N1CCN(C(=O)C2CCCO2)CC1 (centres undefined) 0%
Cc1ccccc1NC(=O)Cc1nc(COC(=O)CNC(=O)c2ccc(Cl)cc2Cl)cs1 11%
O=C(NCCN1CCOCC1)C1CCN(S(=O)(=O)c2ccccc2)CC1 0.358%
CN(C)C(CNC(=O)c1ccc(OCc2cn3ccccc3n2)cc1)c1ccco1 (centres undefined) 3.62%
O=C(O)C(c1cccs1)C1(O)CCCCC1 (centres undefined) 5.75%
O=C1CCN(CCc2ccccc2)CCN1CCOc1ccccc1 23.9%
COc1ccc(C2CC(c3cccs3)=NN2C(=O)COC(=O)c2cc3ccccc3cc2O)cc1OC (centres undefined) 12.7%
CN(C)c1ccc(CNC(=O)CN2C(=O)COc3ccc(S(=O)(=O)N4CCCC4)cc32)cc1 12.9%
CC(=O)Nc1cnc(-c2ccc(O)cc2C)cn1 -15.7%
CC(C)Oc1ccc(C2NC(=O)NC2=O)cc1 (centres undefined) 10.2%
Cc1cc(Br)cn2c(Cc3ccsc3)c(-c3ccc(C#N)cc3)nc12 -10.8%
COCCCNc1ccn2nc(-c3ccc(CC(C)C)cc3)cc2n1 47%
N#Cc1cccc(NC(=O)CN2CCCCCC2)c1 -4.14%
CCN(C(=O)Nc1cccc2ccccc12)c1ccccc1 12.7%
OC(c1ccc(Cl)cc1)c1ncc(-c2ccc(Cl)cc2)[nH]1 (centres undefined) -2.78%
COc1ccc(NC(=O)c2ccco2)cc1NC(=O)c1ccc(C#N)cc1F 52.7%
CC1(c2cccc([N+](=O)[O-])c2)CC(C)(C)N(C(=O)c2ccccc2)c2ccccc21 (centres undefined) -2.13%
Cc1cc(C)c(C=NNc2nc3c([nH]2)c(=O)n(C)c(=O)n3C)c(C)c1 -9.11%
CC(C)(O)C(=O)NN(C(=O)c1ccccc1)c1cccc(Br)c1 -15.5%
CCCc1cc(-c2nc(-c3ccc(C)cc3)cs2)ccn1 19.6%
CN(c1ccccc1)S(=O)(=O)c1cccc(NC(=O)Cc2c(F)cccc2Cl)c1 0%
Cc1ccccc1N1CCN(Cc2nc(Cc3ccccc3F)no2)CC1 15.1%
CC(=O)c1ccc(S(=O)(=O)N(C)CCCC(=O)N(C)Cc2ccccc2F)cc1 -0.0792%
O=C(NNC(=O)c1ccccc1O)c1ccccc1O 67.1%
CCc1cc(C(=O)N(CC)CC(=O)Nc2c(F)cccc2F)sc1C -0.176%
CCCCC[C@H](C)N1C[C@@H](COCc2ccccc2)Oc2cc(N3CCC[C@@H]3CO)ccc2S1(=O)=O 0.594%
CC1(c2cccc(Br)c2)NC(=O)N(CC(=O)NCCC2=CCCCC2)C1=O (centres undefined) 1.79%
Cc1ccc(-c2nc3c(Cl)cc(C(F)(F)F)cn3c2Cc2cccc(Cl)c2)cc1 41.1%
CCc1nc2c(OCc3ccc(C(F)(F)F)cc3)cccn2c1N(C)C(=O)CC(C)C -8.97%
CCOC(=O)Cc1csc(NC(=O)CSc2ccc(Br)cc2)n1 35.1%
CCOC(=O)C1CCCN(C(=O)C2CCN(S(=O)(=O)c3ccc(Cl)c(C(F)(F)F)c3)CC2)C1 (centres undefined) 16.1%
CNc1ccc(NC(C)=O)cc1[N+](=O)[O-] -5%
CCOC(=O)c1c(-c2ccccc2)oc2ccc(OCC(=O)NN)cc12 -28.6%
NNC(=O)COc1ccc(C2SCCS2)cc1 15.3%

Activity change, active:
O=C(O)c1ccc2c(c1)C(=O)N(c1ccc(/C=C/C(=O)c3ccccc3)cc1)C2=O -154%
O=C(/C=C/c1ccc([N+](=O)[O-])o1)NNC(=O)c1ccc(F)cc1 -102%
CCCc1[nH]nc2c1C(c1ccc(OC)c(Cn3nc(C)c(Br)c3C)c1)C(C#N)=C(N)O2 (centres undefined) -67%
c1ccc(-c2cc3c(NCC4COc5ccccc5O4)ncnc3s2)cc1 (centres undefined) -59.2%
O=C1N=C(N2CCc3ccccc3C2)S/C1=C\c1ccc(O)cc1 -63.2%
CSCCC(NC(=O)c1ccccc1)C(=O)N1CCN(Cc2ccc(Cl)cc2)CC1 (centres undefined) -78.1%
O=C(O)c1ccccc1N=N/C(=N/Nc1cc(S(=O)(=O)O)ccc1O)c1ccccc1 -57.4%
CCN(CC)S(=O)(=O)c1ccc(N2CCN(C)CC2)c(NC(=O)Nc2ccccc2F)c1 -72.3%
Cc1nc2c(OCc3ccc(Cl)cc3)cccn2c1N(C)Cc1cccs1 -66.3%
O=C1c2cccc3c([N+](=O)[O-])ccc(c23)C(=O)N1CC1CCCO1 (centres undefined) -98.7%
Cc1ccc(-c2nn(-c3cccc(F)c3)cc2CNCCc2ccncc2)o1 -77.5%
Nc1nc(Nc2ccccc2F)nc(NC2CCCCC2)c1[N+](=O)[O-] -71.1%
